Test results taken from PubChem BioAssay (Tox21).
Values joined by “and” are separate entries in the source; they are usually repeats but may differ in a detail not shown here. Equal entries are not always repeated. Results filed as inconclusive are left out. Some structures have more than one record in an assay (separate samples or runs), and their calls can disagree. Active and inactive are the calls of the source. Unless noted, the call rests on the fitted dose curve; in most records, active means well fitted curve in the direction sought with a large enough effect in the repeat runs; inconclusive means weak or mixed curves; inactive means no such curve, though single readings can be large; an effect the other way counts as inactive or inconclusive.

Experiments:
[1] = qHTS assay to identify small molecule antagonists of the glucocorticoid receptor (GR) signaling pathway - cell viability counter screen (AID 720693); further: nearly all actives have a fitted effect of over 55% in size
[2] = qHTS assay for identifying genotoxic compounds that show differential cytotoxicity against isogenic chicken DT40 cell lines with known DNA damage response pathways - wild type cell line (AID 743012); further: nearly all actives have a fitted effect of over 60% in size; further: potency means the concentration at half of the fitted maximal effect
In short: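 Wild-type DT40 cells (300/well) exposed to compounds for 40 hours at 37 C/5% CO2. Viability read by CellTiter-Glo luminescence after 30 min at room temperature.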

[3] = qHTS assay for identifying genotoxic compounds that show differential cytotoxicity against isogenic chicken DT40 cell lines with known DNA damage response pathways - Rev3 mutant cell line (AID 743014); further: nearly all actives have a fitted effect of over 55% in size; further: potency means the concentration at half of the fitted maximal effect
[4] = qHTS assay for identifying genotoxic compounds that show differential cytotoxicity against isogenic chicken DT40 cell lines with known DNA damage response pathways - Rad54/Ku70 mutant cell line (AID 743015); further: nearly all actives have a fitted effect of over 60% in size; further: potency means the concentration at half of the fitted maximal effect
[5] = qHTS assay to identify small molecule antagonists of the androgen receptor (AR) signaling pathway - cell viability counter screen (AID 743033; further: nearly all actives have a fitted effect of over 45% in size)
[6] = qHTS assay to identify small molecule antagonists of the androgen receptor (AR) signaling pathway using the MDA cell line - cell viability counter screen (AID 743041; further: nearly all actives have a fitted effect of over 45% in size)
In short: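 Viability counter screen run alongside the AR antagonist reporter: cells seeded 5 h before compound, R1881 added, 16 h incubation at 37C without CO2, fluorescent CellTiter-Fluor signal quantified.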

[7] = qHTS assay to identify small molecule antagonists of the thyroid receptor (TR) signaling pathway - cell viability counter screen (AID 743064); further: nearly all actives have a fitted effect of over 50% in size
In short: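 Counter screen for cytotoxicity: compound plus T3 (1 nM final) on GH3.TRE-Luc cells, 23.5 h at 37 °C, then fluorescence viability readout with CellTiter-Fluor.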

[8] = qHTS assay to identify small molecule antagonists of the thyroid receptor (TR) signaling pathway (AID 743065); further: nearly all actives have a fitted effect of over 55% in size; further: potency means the concentration at half of the fitted maximal effect; on activity, negative = inhibition: series mostly up to about 70 µM
In short: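 GH3.TRE-Luc rat pituitary cells carrying two TR response elements driving luciferase were plated for 4 h, given compound plus 1 nM T3 (final), and incubated 23.5 h at 37 C. ONE-Glo luminescence measured reporter inhibition; CellTiter-Fluor fluorescence tracked cytotoxicity.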

[9] = tested on: thyroid hormone receptor (rat, GH3 cells); assay: qHTS assay to identify small molecule agonists of the thyroid receptor (TR) signaling pathway (AID 743066; calls by dose curve)
[10] = target: Estrogen receptor (Homo sapiens) (UniProt P03372); assay: qHTS assay to identify small molecule antagonists of the estrogen receptor alpha (ER-alpha) signaling pathway (AID 743069; active means well fitted curve in the direction sought with a large enough effect in the signal ratio in the repeat runs, not every such curve was filed as active; the % refers to the signal ratio)
In short: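 Estradiol-stimulated ER-alpha-UAS-bla HEK293 cells, 18 hr compound exposure at 37C. LiveBLAzer B/G substrate, 2 hr RT, fluorescence read.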

[11] = qHTS assay to identify small molecule antagonists of the estrogen receptor alpha (ER-alpha) signaling pathway - cell viability counter screen (AID 743074; calls by dose curve;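 further: HEK293 cells carrying ER-alpha-UAS-bla reporter stimulated with 17beta-estradiol; nearly all actives have a fitted effect of over 45% in size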)
[12] = target: Estrogen receptor (Homo sapiens) (UniProt P03372); assay: qHTS assay to identify small molecule agonists of the estrogen receptor alpha (ER-alpha) signaling pathway (AID 743075; calls by dose curve;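 further: HEK293 GripTite cells with ER-alpha and UAS-driven beta-lactamase reporter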)
[13] = target: Estrogen receptor (Homo sapiens) (UniProt P03372); assay: qHTS assay to identify small molecule agonists of the estrogen receptor alpha (ER-alpha) signaling pathway using the BG1 cell line (AID 743079); further: nearly all actives have a fitted effect of over 20% in size
[14] = qHTS assay to identify small molecule antagonists of the estrogen receptor alpha (ER-alpha) signaling pathway using the BG1 cell line - cell viability counter screen (AID 743081);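 further: compound given together with 17beta-estradiol as the ER stimulus; series mostly up to about 70 µM; nearly all actives have a fitted effect of over 45% in size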
Aromatase (Homo sapiens) = Aromatase (Homo sapiens) (UniProt P11511); assay: qHTS assay to identify aromatase inhibitors (AID 743083); further: series mostly up to about 70 µM; nearly all actives have a fitted effect of over 55% in size
[15] = qHTS assay to identify small molecule antagonists of the estrogen receptor alpha (ER-alpha) signaling pathway using the BG1 cell line (AID 743080; calls by dose curve;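 further: BG1 cells stimulated with 17beta-estradiol alongside compound; series mostly up to about 70 µM; nearly all actives have a fitted effect of over 25% in size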)
In short: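 Quantitative HTS on the Tox21 10K library: BG1 cells with endogenous ER-alpha and ERE-luciferase reporter, 17beta-estradiol stimulation, 21.5 h compound exposure, luminescence endpoint with parallel fluorescence cytotoxicity counter-read.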

[16] = target: Androgen receptor (Homo sapiens) (UniProt P10275); assay: qHTS assay to identify small molecule antagonists of the androgen receptor (AR) signaling pathway (AID 743035; active means well fitted inhibition curve with a large enough effect in the signal ratio in the repeat runs, not every such curve was filed as active; the % refers to the signal ratio)
In short: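 HEK293 cells stably carrying UAS-beta-lactamase reporter, 2,000/well, given compounds plus R1881 agonist and incubated 16 h at 37C. LiveBLAzer B/G FRET substrate then added for 2 h at room temperature before fluorescence reading.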

[17] = target: Androgen receptor (Homo sapiens) (UniProt P10275); assay: qHTS assay to identify small molecule agonists of the androgen receptor (AR) signaling pathway (AID 743036; active means well fitted activation curve with a large enough effect in the signal ratio in the repeat runs, with a control signal flat, not every such curve was filed as active; the % refers to the signal ratio)
In short: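 In this Tox21 qHTS, 2,000 HEK293 AR-bla cells per well were incubated with compounds for 16 h at 37C and 5% CO2. Fluorescence intensity was recorded 2 h after adding LiveBLAzer B/G FRET substrate at room temperature.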

[18] = target: Androgen receptor (Homo sapiens) (UniProt P10275); assay: qHTS assay to identify small molecule agonists of the androgen receptor (AR) signaling pathway using the MDA cell line (AID 743040; further: nearly all actives have a fitted effect of over 20% in size)
In short: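 Luminescence from ONE-Glo, read after 30 min at room temperature, reflects MMTV-driven luciferase in MDA-kb2 cells (AR- and GR-responsive). Treatment lasted 16 h at 37C, 0% CO2.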

[19] = target: Androgen receptor (Homo sapiens) (UniProt P10275); assay: qHTS assay to identify small molecule antagonists of the androgen receptor (AR) signaling pathway using the MDA cell line (AID 743042; further: nearly all actives have a fitted effect of over 55% in size)
In short: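 MDA-kb2 cells (human breast carcinoma, stably carrying an MMTV-luciferase reporter responsive to AR and GR) were plated at 3,000 cells/well and preincubated 5 hr at 37C, then given compound plus R1881 agonist for 16 h. ONE-Glo luminescence was read.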
On the % scale 0 is the no-effect control and ±100 the full control effect.

Sequence of Androgen receptor (Homo sapiens) (P10275 whole entry, looked up): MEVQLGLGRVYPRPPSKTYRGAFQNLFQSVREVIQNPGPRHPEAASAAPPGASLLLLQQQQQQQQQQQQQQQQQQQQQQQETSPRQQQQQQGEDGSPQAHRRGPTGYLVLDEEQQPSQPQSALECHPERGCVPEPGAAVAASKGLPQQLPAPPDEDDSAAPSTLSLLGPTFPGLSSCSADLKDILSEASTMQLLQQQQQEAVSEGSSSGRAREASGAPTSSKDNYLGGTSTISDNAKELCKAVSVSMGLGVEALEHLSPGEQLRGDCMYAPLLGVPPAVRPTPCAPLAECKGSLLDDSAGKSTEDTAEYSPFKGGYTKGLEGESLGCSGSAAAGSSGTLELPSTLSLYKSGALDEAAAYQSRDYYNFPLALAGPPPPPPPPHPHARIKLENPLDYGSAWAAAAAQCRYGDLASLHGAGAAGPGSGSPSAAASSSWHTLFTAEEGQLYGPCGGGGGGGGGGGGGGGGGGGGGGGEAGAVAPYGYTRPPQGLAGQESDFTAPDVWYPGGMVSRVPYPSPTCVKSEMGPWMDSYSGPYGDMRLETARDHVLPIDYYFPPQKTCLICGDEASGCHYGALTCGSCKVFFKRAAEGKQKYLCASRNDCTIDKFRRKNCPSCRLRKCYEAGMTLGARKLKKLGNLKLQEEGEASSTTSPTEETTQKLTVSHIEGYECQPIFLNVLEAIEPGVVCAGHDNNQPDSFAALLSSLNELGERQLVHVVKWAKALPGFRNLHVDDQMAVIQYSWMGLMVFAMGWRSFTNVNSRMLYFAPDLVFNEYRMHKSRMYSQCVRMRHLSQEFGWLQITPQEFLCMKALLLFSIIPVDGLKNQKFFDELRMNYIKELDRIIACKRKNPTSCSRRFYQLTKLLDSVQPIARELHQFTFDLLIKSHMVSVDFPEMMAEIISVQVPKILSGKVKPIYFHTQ
Sequence of Aromatase (Homo sapiens) (P11511 whole entry, looked up): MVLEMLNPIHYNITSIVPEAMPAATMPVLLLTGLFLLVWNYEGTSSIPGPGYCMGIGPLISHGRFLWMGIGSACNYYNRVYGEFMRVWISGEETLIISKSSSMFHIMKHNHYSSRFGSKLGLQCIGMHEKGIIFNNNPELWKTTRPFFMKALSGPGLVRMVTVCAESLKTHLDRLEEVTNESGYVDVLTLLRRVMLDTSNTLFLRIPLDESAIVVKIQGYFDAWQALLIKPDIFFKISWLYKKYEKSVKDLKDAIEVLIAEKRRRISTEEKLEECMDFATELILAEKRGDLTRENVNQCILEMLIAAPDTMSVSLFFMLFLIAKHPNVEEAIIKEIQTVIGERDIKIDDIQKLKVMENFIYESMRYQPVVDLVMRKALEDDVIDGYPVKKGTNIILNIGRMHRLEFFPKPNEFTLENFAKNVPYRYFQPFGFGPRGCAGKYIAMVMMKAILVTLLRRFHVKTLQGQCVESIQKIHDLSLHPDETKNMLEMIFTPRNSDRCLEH
Sequence of Estrogen receptor (Homo sapiens) (P03372 whole entry, looked up): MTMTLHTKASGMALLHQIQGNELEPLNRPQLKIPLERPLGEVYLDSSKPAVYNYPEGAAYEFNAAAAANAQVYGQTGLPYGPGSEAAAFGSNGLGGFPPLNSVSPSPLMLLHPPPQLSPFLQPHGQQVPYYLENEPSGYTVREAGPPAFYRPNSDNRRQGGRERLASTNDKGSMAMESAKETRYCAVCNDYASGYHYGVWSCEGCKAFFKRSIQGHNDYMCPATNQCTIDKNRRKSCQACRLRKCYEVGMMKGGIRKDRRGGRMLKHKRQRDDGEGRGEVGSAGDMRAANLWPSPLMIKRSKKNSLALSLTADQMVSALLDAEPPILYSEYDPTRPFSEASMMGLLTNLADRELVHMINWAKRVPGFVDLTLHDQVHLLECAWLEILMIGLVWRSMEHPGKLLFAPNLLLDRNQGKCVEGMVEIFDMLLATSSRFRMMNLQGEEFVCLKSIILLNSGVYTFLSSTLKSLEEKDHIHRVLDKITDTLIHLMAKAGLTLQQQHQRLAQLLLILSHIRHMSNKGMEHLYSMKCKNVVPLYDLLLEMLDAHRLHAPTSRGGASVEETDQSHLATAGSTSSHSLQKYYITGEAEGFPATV

COc1cc(Cc2cnc(N)nc2N)cc(OC)c1OC
inactive: outcome [1] | Potency [2] | Potency [3] | Potency [4] | Potency [5] | Potency [6] | Potency [7] | Potency [8] | Potency [9] | Potency [10] | outcome [11] | Potency [12] | Potency [13] | Potency [14] | Potency (Aromatase (Homo sapiens))

O=C=NCCCCCCN=C=O
inactive: outcome [1] | Potency [2] | Potency [3] | Potency [4] | Potency [5] | Potency [6] | Potency [7] | Potency [8] | Potency [9] | Potency [10] | outcome [11] | Potency [12] | Potency [13] | Potency [15] | Potency [14] | Potency (Aromatase (Homo sapiens))

OCCOCCOCCO
inactive: outcome [1] | Potency [2] | Potency [3] | Potency [4] | Potency [5] | outcome [16] | Potency [17] | Potency [18] | Potency [6] | outcome [19] | Potency [7] | Potency [10] | outcome [11] | Potency [12] | Potency [13] | Potency [14] | Potency (Aromatase (Homo sapiens))

CCc1cccc(C)c1N
inactive: outcome [1] | Potency [2] | Potency [3] | Potency [4] | Potency [5] | outcome [16] | Potency [17] | Potency [18] | Potency [6] | outcome [19] | Potency [7] | Potency [8] | Potency [9] | Potency [10] | outcome [11] | Potency [12] | Potency [13] | Potency [14] | Potency (Aromatase (Homo sapiens))

CCCCCCCCCC
inactive: outcome [1] | Potency [2] | Potency [3] | Potency [4] | Potency [5] | Potency [6] | Potency [7] | Potency [8] | Potency [9] | Potency [10] | outcome [11] | Potency [12] | Potency [13] | Potency [14] | Potency (Aromatase (Homo sapiens))

CC(C)CC(=O)CC(C)C
inactive: outcome [1] | Potency [2] | Potency [3] | Potency [4] | Potency [5] | Potency [6] | Potency [7] | Potency [8] | Potency [9] | outcome [11] | Potency [14]

C/C=C1/CC2C=CC1C2 (centres undefined)
inactive: outcome [1] | Potency [2] | Potency [3] | Potency [4] | Potency [5] | Potency [6] | Potency [7] | Potency [8] | Potency [9] | Potency [10] | outcome [11] | Potency [12] | Potency [13] | Potency [14] | Potency (Aromatase (Homo sapiens))

CCN(CC)CCCC(C)Nc1ccnc2cc(Cl)ccc12 (centres undefined)
inactive: outcome [1] | Potency [5] | viability change, negative = cytotoxic [6] -15.9% [at 8.47 µM] | activity change, negative = cytotoxic [7] -23.7% [at 8.44 µM] | activity, negative = inhibition [8] -19.4% [at 8.44 µM] | Potency [9] | Potency [10] | outcome [11] | Potency [12] | Potency [13] | Potency [14] | Potency (Aromatase (Homo sapiens))
active: Potency [2] 21.1 µM | Potency [3] 13.3 µM and 2.66 µM | Potency [4] 18.8 µM | Potency [8] 26.6 µM
